ST2 inh: inhibitors of human ST2 (IL1RL1) binding to IL-33; AlphaLISA ST2-Fc/biotin-IL-33 interaction, 1 h; inhibition, % for hits at 17 µM; 78,000 compounds, 2.3% hits; in the data active = inhibition above about 30%
Target sequence (Q01638 whole entry, looked up): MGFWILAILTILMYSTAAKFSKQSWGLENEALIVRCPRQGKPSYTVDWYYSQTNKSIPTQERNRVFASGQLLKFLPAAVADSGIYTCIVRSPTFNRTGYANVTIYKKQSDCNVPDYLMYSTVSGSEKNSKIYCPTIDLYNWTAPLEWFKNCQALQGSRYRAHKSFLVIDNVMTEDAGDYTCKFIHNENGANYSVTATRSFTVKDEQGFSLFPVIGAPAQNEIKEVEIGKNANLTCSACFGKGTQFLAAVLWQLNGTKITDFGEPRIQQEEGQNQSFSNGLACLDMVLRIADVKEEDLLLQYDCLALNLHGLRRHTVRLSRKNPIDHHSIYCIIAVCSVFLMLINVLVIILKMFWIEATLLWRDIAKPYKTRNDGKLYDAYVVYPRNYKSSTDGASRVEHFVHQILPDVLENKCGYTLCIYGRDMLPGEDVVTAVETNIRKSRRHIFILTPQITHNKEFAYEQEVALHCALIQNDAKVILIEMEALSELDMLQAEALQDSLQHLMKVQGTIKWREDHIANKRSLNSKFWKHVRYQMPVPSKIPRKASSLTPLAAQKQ
Large screens that a line does not name were inactive; ! = not active in a repeat. The sample as a whole holds a higher share of hits than the screen did.

COc1ccc(C)cc1NS(=O)(=O)c1ccc(OC)c(OC)c1	none
Cc1ccc([N+](=O)[O-])cc1N1C(=O)CC(Nc2ccc(N3CCOCC3)cc2)C1=O (centres undefined)	ST2 inh 52%
O=C1N/C(=C\c2ccc(Cl)cc2)C(=O)N1Cc1ccc(Cl)cc1	none
COC(=O)[C@@H]1CCCN1Cc1cnc2c(-c3ccccc3)cnn2c1	none
O=[N+]([O-])c1cc2c(cc1C=Nc1ccc(I)cc1)OCO2	none
COc1ccc(C2C(C#N)=C(N)Oc3n[nH]c(-c4ccc5ccccc5c4)c32)cc1OC (centres undefined)	none
Cc1ccc(-n2nc3ccc(NC(=O)c4ccc5c(c4)OCCO5)cc3n2)cc1Cl	ST2 inh 34%
COc1ccc(/C=C2\SC(N3CCCC3)=NC2=O)cc1OC	none
COC(=O)[C@@H]1Cc2ncn(Cc3ccc(Cl)cc3)c2CN1C(=O)COc1ccccc1	none
O=C(O)c1cc(-c2cc(C(=O)O)c3ccccc3n2)nc2ccccc12	none
N#Cc1c(-n2ncnc2-c2ccc3c(c2)OCO3)sc2c1CCCCC2	ST2 inh 35.0%!
COc1ccc(C2=NN(CN3C(=O)C(=O)c4ccccc43)C(c3ccccc3)C2)cc1 (centres undefined)	ST2 inh 36%
CCOc1ccc(S(=O)(=O)NCCO)cc1	none
Cc1c(Cl)c([N+](=O)[O-])nn1CCCC(=O)Nc1cccc(C(F)(F)F)c1	none
COc1cc(-c2nnc3n2C(C)(C)Cc2ccccc2-3)cc(OC)c1OC	none
O=C(c1ccc(C2CCCO2)s1)N1C[C@@H]2[C@H](C1)[C@H]1CC[C@@H]2O1 (some centres undefined)	none
CCOc1cc(C(Nc2ccccn2)c2ccc3cccnc3c2O)ccc1O (centres undefined)	none
O=[N+]([O-])C=C(c1ccccc1)c1ccccc1	ST2 inh 39%
O=C1CC(c2cccs2)CC2=C1C(c1cccc(F)c1)Nc1ccccc1N2 (centres undefined)	ST2 inh 30%
Nc1c(C(=O)Nc2cccc(C(F)(F)F)c2)sc2nc3c(cc12)CCCCC3	ST2 inh 42%
O=C(COc1ccccc1)Nc1ccc(Cl)cc1	none
CNc1ncnc2c1C(c1ccc(Cl)cc1)c1c(NC)ncnc1O2	none
CC1CC(C)CN(C(=O)C2c3ccccc3C(=O)N(C)C2c2cccs2)C1 (centres undefined)	none
Cc1ccc(N=C2NC(=O)CC(C(=O)Nc3ccccc3C(F)(F)F)S2)cc1 (centres undefined)	none
COc1cc(/C=C2\SC(=Nc3cccc(C(=O)O)c3)N(C)C2=O)cc(Cl)c1O	none
CC1CN(S(=O)(=O)c2ccc(Cl)c(C(=O)Nc3ccccc3[N+](=O)[O-])c2)CC(C)O1 (centres undefined)	none
Cc1cc(C)c2c(n1)sc1c(N3CCN(Cc4ccccc4)CC3)ncnc12	none
Cc1cccn2c(=O)c(C=Nc3ccccc3)c(NCc3ccccc3)nc12	ST2 inh 39%
COc1cc(Br)c(Br)c(C=Nc2ccc(F)cc2)c1O	none
OC[C@@]12CCC[C@@H]1CN(Cc1cc3n(n1)CCCNC3)C2	none
CC(C)NC(=O)C(=O)N1CCn2nc(C(=O)N3CCN(C)CC3)cc2C1	none
Cc1ncc(-c2ccc(F)cc2)c(C2CCCN(C(=O)Cc3ccc(N4CCNC4=O)cc3)C2)n1 (centres undefined)	none
CNCC1OCCc2ccccc21 (centres undefined)	none
O=C1c2ccccc2C(=O)N1C1CCCCC1N1C(=O)c2ccccc2C1=O (centres undefined)	none
COc1cc(/C(C#N)=C/c2ccccc2F)c([N+](=O)[O-])cc1OC	none
CC(C)Cc1ccc(S(=O)(=O)NC2CCCCCC2)cc1	none
C=C(C)COc1cccc(CNCc2cnc(C)cn2)c1	none
O=C1CC(c2ccccc2)CC2=C1C(c1ccccc1Br)Nc1ccccc1N2 (centres undefined)	none
CCNC(=O)N1CC[C@H]2CC(=O)N(CCN3CCNC3=O)CC[C@H]2C1	none
COc1cccc2c1NC(C)(C)C=C2C	ST2 inh 46%
Cc1cc(F)c(F)c(C(=O)Nc2cccc(F)c2)c1	none
CC(=O)c1ccc(NC(=O)N2C[C@@H]3C[C@H](C2)c2ccc(NC(=O)Nc4ccccc4)c(=O)n2C3)cc1	none
CN1CCC(N2CC[C@@H]3[C@H]2C(=O)NC[C@H](CCC(=O)NCc2ccc(F)cc2)N3C)CC1	none
COCCN1CCCC2(CCN(Cc3ccc(Oc4ncccn4)cc3)C2)C1 (centres undefined)	none
N=Nc1[nH]c(N)c2ccccc12	ST2 inh 46%
CN(Cc1ccccc1)C1CC(=O)N(c2ccc(F)cc2)C1=O (centres undefined)	none
Cc1cccc2[nH]c(COCC(=O)N3CCC4(CN(C)C(=O)O4)C3)nc12 (centres undefined)	none
CNCC(=O)NC(C)c1nc2c(s1)CCCC2 (centres undefined)	none
CCOc1ccc(Nc2c(OCC)c(=O)c2=O)cc1	none
Cc1ccc(S(=O)(=O)NC(C(C)C)C(C)C)cc1[N+](=O)[O-]	none
COCC1(C(=O)N(C)C(C)c2nccs2)CCC1 (centres undefined)	none
COC(=O)[C@@H]1Cc2ncn(Cc3ccc(OC)cc3)c2CN1Cc1ccc(OC)cc1	ST2 inh 89.0%
O=C1c2ccccc2C(=O)N1CN(C(=O)c1ccccc1)c1ccc(Br)cc1	none
Cc1[nH]c2c(C(=O)N3CC[C@H](O)C[C@@H]3C(=O)O)cccc2c1C	none
CCOc1ccc(Nc2nc(C)c([N+](=O)[O-])c(Nc3ccccc3)n2)cc1	none
Cc1cccc(-c2cc(N3CCN(S(=O)(=O)c4ccccc4)CC3)ncn2)c1	none
CCN1C(=O)CC(c2ccccc2)Sc2ccccc21 (centres undefined)	none
COc1ccc2cc3cc(C(=O)NC4CC4)sc3nc2c1	none
O=C(/C=C/c1cccnc1)N1CCc2ccc(NC(=O)C3(c4ccccc4)CC3)cc2C1	none
COc1cccc(CNc2ccc3c(c2)ncn3C)c1O	none
O=C1c2ccccc2C(=O)C1c1cccc2c1CCCC2	none
COC(=O)C1C(=O)NC(SC)=C(C#N)C1c1ccc(C)cc1 (centres undefined)	none
Cc1cc(C)cc(N(CC(=O)N2CCN(Cc3ccccc3)CC2)S(C)(=O)=O)c1	none
Cc1cc[n+](C2C(c3ccc(Br)cc3)C(C#N)=C([S-])NC2(O)C2CC2)cc1 (centres undefined)	ST2 inh 55%
CCc1ccc(N2C(=O)C3C4C=CC(C4)C3C2=O)cc1 (centres undefined)	none
Cc1cc(C)cc(-n2c(=O)c3sccc3n(CC(=O)Nc3ccccc3F)c2=O)c1	none
COc1ccccc1N=Cc1cccc([N+](=O)[O-])c1O	none
COc1ccc(-n2nc(C(=O)NCc3ccco3)c3c4ccccc4n(C)c3c2=O)cc1Cl	none
COc1ccc(NC(=O)O[C@@H]2CO[C@H]3[C@@H]2OC[C@@H]3Nc2nccc(-c3ccc4c(c3)OCO4)n2)cc1	none
CCCCOC(=O)Nc1ccc(N(C)C)cc1	ST2 inh 42%
COc1ccc(CCNC(=O)N2CCCCC2CN2CCOCC2)cc1 (centres undefined)	none
C=CCOc1ccc(Cl)cc1/C=C(\C#N)c1nc2ccccc2[nH]1	none
CC1=C(C(=O)Nc2ccccn2)C(c2cccc([N+](=O)[O-])c2)C2=C(CCCC2=O)N1 (centres undefined)	none
Cc1nc2ccccc2c2c1C(=O)N(c1ccc(C(N)=O)cc1)C2=O	none
Cc1ccc(C2Nc3ccc(C(=O)c4ccccc4)cc3NC3=C2C(=O)CCC3)cc1 (centres undefined)	none
O=c1cc(-c2ccc(O)cc2)oc2ccccc12	none
